rRNA inh HTS = inhibits bacterial ribosomal RNA function over humanized ribosomes; GFP signal change (wild-type ribosome), % (test concentration not listed); 350,000 tested, 1.6% active; E. coli WT GFP vs humanized-ribosome RFP mutants, fluorescence, 24 h; hits give low values; DMSO median 0, no signal -100;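 active = significant combined selectivity score with lowered wild-type GFP, culture density cut under 30%, mutant RFP and density less affected; inactive = any of these conditions unmet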
MLL AF4-AF9 inh = MLL-AF4/AF9 protein interaction inhibition; inhibition, % at 10 µM; P42568; AID 651704; AlphaScreen, biotin-AF4 peptide binding to FLAG-AF9; 350,000 tested, 0.47% active;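 active = every replicate reaching a set inhibition limit, whatever the replicate mean, cut at about 25% in these data; inconclusive = mean inhibition reaches that limit but some replicates miss it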;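 also: 0% = plate neutral control median and 100% = total signal loss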
RAD52 anneal inh = blocks human RAD52 DNA annealing | P43351 | recombinant RAD52 DNA annealing, FRET fluorescence | inhibition, % at 18.7 µM | 360,000 tested, 0.46% active | AID 651710;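 active = every replicate showing at least 50% inhibition; inconclusive = mean inhibition at least 50% but not in every replicate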
Target sequence (P43351 whole entry, looked up): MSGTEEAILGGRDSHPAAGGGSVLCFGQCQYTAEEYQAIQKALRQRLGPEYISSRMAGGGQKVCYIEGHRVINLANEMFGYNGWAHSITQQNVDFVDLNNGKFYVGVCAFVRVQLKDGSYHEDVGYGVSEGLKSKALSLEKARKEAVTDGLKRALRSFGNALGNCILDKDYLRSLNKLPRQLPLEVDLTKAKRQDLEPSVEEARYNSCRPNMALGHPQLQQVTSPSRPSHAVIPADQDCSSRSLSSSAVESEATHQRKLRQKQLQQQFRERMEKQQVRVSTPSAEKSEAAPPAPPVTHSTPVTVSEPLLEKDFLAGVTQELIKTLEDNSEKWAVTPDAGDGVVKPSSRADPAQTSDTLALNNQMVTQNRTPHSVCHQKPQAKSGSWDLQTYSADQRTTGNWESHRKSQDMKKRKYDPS
NSD2 inh = inhibitors of human histone methyltransferase NSD2; O96028; AID 743445; 310,000 tested, 0.54% active; NSD2 peptide methylation, AlphaScreen, 120 min; inhibition, % at 12.5 µM; in the data active = inhibition above about 50%
CASP6 VEID inh = inhibitors of human caspase-6 | inhibition, % at 12.5 µM | P55212 | purified caspase-6, Z-VEID-R110 cleavage fluorescence | AID 686996 | 350,000 tested, 0.53% active;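 active = mean inhibition across replicates at least about 35%, with every replicate also reaching that limit, limit read from the data; inconclusive = only one of the two criteria met; inactive = neither criterion met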;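 also: 0% = median of neutral control wells and 100% = no fluorescence left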
* marks the source's active call; other numbers are inactive results. An excerpt weighted towards active compounds, which were near 2.5% of everything screened.

`O=C(c1cccc(F)c1)N1CC(=O)N2[C@@H](CO)[C@@H](c3ccc(C4=CCCC4)cc3)[C@@H]2C1` gave rRNA inh HTS 3, MLL AF4-AF9 inh -4, RAD52 anneal inh -5 and CASP6 VEID inh 4.
For C[C@@H]1CN([C@H](C)CO)C(=O)c2cc(C#CC3CC3)cnc2O[C@H]1CN(C)C(=O)c1ccncc1 the results were rRNA inh HTS 0.
Screening COc1cc2c(cc1N)-c1ccc(N)cc1C2=O returned rRNA inh HTS -22, MLL AF4-AF9 inh 35*, RAD52 anneal inh -9, NSD2 inh 8 and CASP6 VEID inh -2.
C[C@@H]1CN([C@@H](C)CO)C(=O)c2cc(C#CCN(C)C)cnc2O[C@@H]1CN(C)Cc1ccccc1 was read as rRNA inh HTS 2, MLL AF4-AF9 inh -3, RAD52 anneal inh 14 and CASP6 VEID inh 2.
Screening CC(C)CNC(C(=O)Nc1ccc([N+](=O)[O-])cc1Br)c1ccccc1 (centres undefined) returned NSD2 inh 9.
Screening COc1cc(C2C3=C(CC(C)(C)CC3=O)NC3=C2C(=O)c2ccccc23)ccc1O (centres undefined) returned rRNA inh HTS -31*, MLL AF4-AF9 inh 9, RAD52 anneal inh 8, NSD2 inh 18 and CASP6 VEID inh -1.
COc1ccc(Nc2ccc(OC)cc2)cc1 was read as rRNA inh HTS -18, MLL AF4-AF9 inh 81*, RAD52 anneal inh 25 and CASP6 VEID inh 25.
`C[C@@H]1CN([C@H](C)CO)C(=O)c2cccc(NC(=O)Nc3ccc(F)cc3)c2O[C@H]1CN(C)Cc1ccc(Oc2ccccc2)cc1` gave rRNA inh HTS -2, MLL AF4-AF9 inh 4, RAD52 anneal inh 6 and CASP6 VEID inh -1.
`COc1ccc(-c2cc(C(=O)OCc3ccccn3)c3ccccc3n2)cc1` gave rRNA inh HTS -34*, MLL AF4-AF9 inh 1, RAD52 anneal inh -7, NSD2 inh -5 and CASP6 VEID inh 11.
Screening COc1ccc(-c2ccc([C@@H]3[C@@H](CO)N4C(=O)CN(C(=O)c5ccccc5)C[C@H]34)cc2)cc1 returned rRNA inh HTS 6, MLL AF4-AF9 inh 3, RAD52 anneal inh -14 and CASP6 VEID inh -1.
CCC(=O)N1[C@@H]2Cn3c(cccc3=O)[C@H]1[C@@H](C(=O)NC1CCCC1)[C@@H]2CO was read as rRNA inh HTS -3, MLL AF4-AF9 inh -3, RAD52 anneal inh 5 and CASP6 VEID inh 3.
Screening COc1ccc(CCNc2nc(-c3ccncc3)cs2)cc1OC returned rRNA inh HTS -27*, MLL AF4-AF9 inh 2, RAD52 anneal inh 8, NSD2 inh 1 and CASP6 VEID inh 2.
For C[C@H]1CN([C@@H](C)CO)S(=O)(=O)c2ccc(C3=CCCC3)cc2O[C@H]1CN(C)Cc1ccccc1 the results were rRNA inh HTS -22, MLL AF4-AF9 inh 11, RAD52 anneal inh -9 and CASP6 VEID inh 1.
For COc1ccccc1N(C1=NCCCS1)S(=O)(=O)c1ccc(C(C)(C)C)cc1 the results were rRNA inh HTS -16*, MLL AF4-AF9 inh 2, RAD52 anneal inh -21, NSD2 inh 1 and CASP6 VEID inh -2.
`Cc1cc(C)c(S(=O)(=O)Nc2ccc(Cl)cn2)c(C)c1` gave rRNA inh HTS -31*, MLL AF4-AF9 inh -2, RAD52 anneal inh -13, NSD2 inh -3 and CASP6 VEID inh -7.
Screening COc1ccc(C(=O)Cn2c(=N)n(C)c3ccccc32)cc1 returned rRNA inh HTS 7, MLL AF4-AF9 inh 0, RAD52 anneal inh 6, NSD2 inh 0 and CASP6 VEID inh -1.
Screening C=CC1=C(C(=O)O)N2C(=O)[C@@H](NC(=O)/C(=N\O)c3csc(N)n3)[C@H]2SC1 (stereo in doubt) returned MLL AF4-AF9 inh -25, RAD52 anneal inh -28 and CASP6 VEID inh 87*.
`Cc1csc(NC(=O)CSCC(=O)O)c1-c1nc2ccccc2s1` gave rRNA inh HTS -51*, MLL AF4-AF9 inh -7, RAD52 anneal inh -10, NSD2 inh -4 and CASP6 VEID inh -1.
Screening C[C@@H]1CN([C@H](C)CO)C(=O)c2cc(C#C[C@@H](C)O)cnc2O[C@@H]1CN(C)C(=O)Cc1ccncc1 returned rRNA inh HTS 3, MLL AF4-AF9 inh -2, RAD52 anneal inh -32 and CASP6 VEID inh -3.
`c1ccc(-c2nc(-n3ccnc3)nc(-n3ccnc3)n2)cc1` gave NSD2 inh 0.
Screening Cn1c(NCc2ccccc2)nc2cc(-c3ccccc3)sc2c1=O returned rRNA inh HTS 13, MLL AF4-AF9 inh 0, RAD52 anneal inh -5, NSD2 inh -2 and CASP6 VEID inh 2.
For CO[C@H]1CN(C)C(=O)c2ccc(NC(=O)Nc3ccccc3)cc2OC[C@@H](C)N(C(=O)CC2CC2)C[C@H]1C the results were rRNA inh HTS -5, MLL AF4-AF9 inh 2, RAD52 anneal inh -9 and CASP6 VEID inh 0.
`COC(=O)c1ccc(NC(=S)NN2CCCCC2c2cccnc2)cc1` (centres undefined) gave rRNA inh HTS -27*, RAD52 anneal inh -15, NSD2 inh 0 and CASP6 VEID inh 0.
C=C1CC[C@@H]2[C@](C)(CO)[C@H](O)CC[C@@]2(C)[C@@H]1/C=C/C1=CCOC1=O was read as rRNA inh HTS -23*, MLL AF4-AF9 inh 0, RAD52 anneal inh -23, NSD2 inh -5 and CASP6 VEID inh 2.
Screening O=C(C=Cc1ccco1)c1cc(Cl)ccc1O returned rRNA inh HTS -10, MLL AF4-AF9 inh 3, RAD52 anneal inh -15, NSD2 inh 8 and CASP6 VEID inh 45*.
`COc1cc(CN2CCCCCC2)cc([N+](=O)[O-])c1O` gave rRNA inh HTS 1, MLL AF4-AF9 inh -4, RAD52 anneal inh -11, NSD2 inh 1 and CASP6 VEID inh 0.
Screening Cc1cc([N+](=O)[O-])nn1CCCC(=O)Nc1sc2c(c1C(N)=O)CCC(C)C2 (centres undefined) returned rRNA inh HTS 4, MLL AF4-AF9 inh 28*, RAD52 anneal inh -17, NSD2 inh -2 and CASP6 VEID inh 3.
CCOC(=O)/C(=N\Nc1ccccc1)S(=O)(=O)c1ccccc1 was read as rRNA inh HTS 9, MLL AF4-AF9 inh 3, RAD52 anneal inh -10, NSD2 inh -1 and CASP6 VEID inh -2.
For Nc1ccc2c(c1)C(=O)c1ccc(Cl)cc1-2 the results were rRNA inh HTS -5, MLL AF4-AF9 inh 10, RAD52 anneal inh -13, NSD2 inh -3 and CASP6 VEID inh -5.
O=C(N[C@H]1CC[C@H](CCNS(=O)(=O)c2ccc(Cl)cc2)O[C@H]1CO)c1ccccn1 was read as rRNA inh HTS -11, MLL AF4-AF9 inh -1, RAD52 anneal inh 2 and CASP6 VEID inh -2.
Screening Cn1cccc1/C=C1\SC(=S)N(NC(=O)c2ccccc2O)C1=O returned rRNA inh HTS -28*, MLL AF4-AF9 inh 12, RAD52 anneal inh -60 and CASP6 VEID inh 9.
